# Results: article PMC4336329 (PLoS ONE, 2015)
# The campaign covered roughly 310,000 compounds. About 14,000 (4.5%) showed an effect of 50% or more. Effects have a minus sign here. The full list was thinned out, with strong results kept by preference.
# Molecular target: human ether-à-go-go-related gene (hERG) potassium channel (human, UniProt Q12809)
# Test: primary screen, population patch clamp on CHO cells stably expressing hERG; higher = less effect of the substance
# 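Further: peak tail current of the secondary pulse compared with the same well before compound.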
# Chain of human ether-à-go-go-related gene (hERG) potassium channel (Q12809 whole entry, looked up): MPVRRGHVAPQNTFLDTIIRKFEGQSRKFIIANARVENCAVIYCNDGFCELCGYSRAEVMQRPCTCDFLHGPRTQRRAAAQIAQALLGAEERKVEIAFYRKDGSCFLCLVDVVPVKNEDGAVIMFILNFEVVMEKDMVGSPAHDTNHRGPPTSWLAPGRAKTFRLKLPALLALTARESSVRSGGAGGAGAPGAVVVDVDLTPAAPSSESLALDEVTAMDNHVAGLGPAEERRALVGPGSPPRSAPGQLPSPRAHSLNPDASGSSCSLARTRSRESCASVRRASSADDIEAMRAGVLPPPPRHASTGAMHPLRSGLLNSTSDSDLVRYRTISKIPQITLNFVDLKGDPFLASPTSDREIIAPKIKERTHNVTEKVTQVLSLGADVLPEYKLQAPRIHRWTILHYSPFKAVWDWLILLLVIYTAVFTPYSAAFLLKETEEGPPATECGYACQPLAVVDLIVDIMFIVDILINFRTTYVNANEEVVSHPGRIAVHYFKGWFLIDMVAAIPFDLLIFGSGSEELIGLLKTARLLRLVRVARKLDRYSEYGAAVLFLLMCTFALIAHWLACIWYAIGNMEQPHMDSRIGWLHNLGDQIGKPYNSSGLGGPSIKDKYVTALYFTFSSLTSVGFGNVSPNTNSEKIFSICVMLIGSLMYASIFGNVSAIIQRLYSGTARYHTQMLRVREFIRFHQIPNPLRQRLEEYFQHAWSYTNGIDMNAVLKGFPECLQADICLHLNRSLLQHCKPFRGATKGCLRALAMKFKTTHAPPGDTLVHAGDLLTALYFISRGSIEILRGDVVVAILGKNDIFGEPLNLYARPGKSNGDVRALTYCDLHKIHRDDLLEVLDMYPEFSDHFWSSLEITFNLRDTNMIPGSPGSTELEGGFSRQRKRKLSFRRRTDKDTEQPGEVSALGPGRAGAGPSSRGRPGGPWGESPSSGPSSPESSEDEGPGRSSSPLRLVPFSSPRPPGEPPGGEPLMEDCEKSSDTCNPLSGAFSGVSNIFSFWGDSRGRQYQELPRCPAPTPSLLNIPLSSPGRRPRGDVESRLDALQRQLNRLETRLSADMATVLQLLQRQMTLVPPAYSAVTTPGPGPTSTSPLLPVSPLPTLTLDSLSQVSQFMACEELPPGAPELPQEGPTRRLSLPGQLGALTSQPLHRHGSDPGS
row,SMILES,"hERG current change (%, negative = inhibition) at 10uM"
1,COc1ccc(C(=O)NCCCCc2ccccc2)cc1,-4.68%
2,CCOC(=O)C1CCN(CCC(=O)Nc2ccccc2Cl)CC1.Cl,-19.3%
3,COc1ccc(CCC(=O)NNC(=O)Nc2ccc(C(C)C)cc2)cc1,23.8%
4,O=c1[nH]c(=O)n(Cc2ccco2)c(O)c1/C=N/N1CCCCC1,3.21%
5,Cn1c(CCN2CCN(c3ccccn3)CC2)nc2cc(NC(=O)COc3ccccc3)ccc21,-72.5%
6,COc1cccc2cc(C(C)N(CCCN3CCOCC3)C(=S)Nc3ccccc3C)oc12 (stereo not drawn),-7.78%
7,O=C(CN1CCCCCC1)Nc1cccc(NC(=O)CN2CCCCCC2)c1,13%
8,CCOc1ccc(N(CC(=O)NC2CCCC2)C(=O)CCCC(=O)Nc2ccccn2)cc1,-10.8%
9,Cl.O=C(NCCOC(=O)c1ccc(C(=O)OCCNC(=O)c2cccnc2)s1)c1cccnc1,7.73%
10,CC1(C)C(=O)OC(c2ccc([N+](=O)[O-])cc2)C(C)(C)C1=O (stereo not drawn),18.4%
11,O=C(c1ccc2c(c1)OCO2)N1CCc2ccccc21,-2.34%
12,Cc1nnc2c(N3CCN(C(=O)c4ccco4)CC3)nc3ccccc3n12,-33.1%
13,CSc1ccc(C(=O)C2CCCN(Cc3ccn[nH]3)C2)cc1 (stereo not drawn),-26.6%
14,O=C(CN1CCN(Cc2ccccc2)CC1)NCc1ccc(Cl)cc1,-61.1%
15,COc1ccc(-n2nc3c(c2NC(=O)COc2cccc(OC)c2)CS(=O)(=O)C3)cc1,-29.5%
16,O=c1[nH]c(=S)n(CCC2=CCCCC2)c(O)c1C=NC1CCN(Cc2ccccc2)CC1,-55%
17,CCOC(=O)C1CCCN(S(=O)(=O)c2cn(C)c(=O)n(C)c2=O)C1 (stereo not drawn),12.8%
18,CN1Cc2c(N3CCOCC3)nc(SCCC#N)c(C#N)c2CC1(C)C,-2.45%
19,C[C@@H]1C(=O)O[C@H]2[C@H]1CC[C@@]1(C)C(=O)C=C[C@@](C)(O)[C@H]21,15.6%
20,Cn1nnnc1SCC(=O)N1CCOCC1,16.2%
21,Cc1cc(C)cc(N(CC(=O)NCc2ccc(F)cc2)C(=O)CCC(=O)Nc2ccccn2)c1,18.7%
22,CCOC(=O)N1CCC(N2CCN(c3cc(C)ccc3C)CC2)CC1,-51.2%
23,O=C(CSc1nc2ccccc2n1Cc1ccccc1)N/N=C/c1ccccc1C(=O)O,-0.979%
24,COc1ccc(CN(C)C(=O)C2CCN(C(=O)Nc3ccccc3)CC2)cc1OC,-1.53%
25,Cl.Nc1nonc1C(=O)NCCNCc1ccccc1OCc1ccc(F)cc1,-65.9%
26,Cl.c1cncc(CNCCc2c[nH]c3ccccc23)c1,4.01%
27,Cc1c(C(=O)N2CCC3(CC2)OCCO3)sc2ncnc(N3CCc4ccccc4C3)c12,-33.7%

row,SMILES,"hERG current change (%, negative = inhibition) at 10uM"
1,Cc1ccc2c(C(=O)CN3CC(C)CC(C)C3)c(C)[nH]c2c1 (stereo not drawn),-51%
2,Cc1ccc(NC(=O)c2cnc(N3CCN(c4ccccn4)CC3)c3ccccc23)c(Br)c1,10.7%
3,CCOC(=O)CC1ON(C)C(=O)N1c1ccc([N+](=O)[O-])cc1 (stereo not drawn),-6.46%
4,CCCC1CC(C)(/C(C)=N\NC(N)=S)OC1=O (stereo not drawn),12.4%
5,C/C(=N\NC(=O)CN(c1ccc(Oc2ccccc2)cc1)S(C)(=O)=O)C(C)(C)C,7.07%
6,Cc1ccc(-c2cc(-c3ccccc3)cc(-c3ccccc3)[n+]2-c2ccccc2C(=O)O)cc1.[O-][Cl+3]([O-])([O-])[O-],-21.5%
7,CCN(CC(=O)Nc1ccc(NC(C)=O)cc1)C(=O)/C=C/c1cn(-c2ccccc2)nc1-c1ccc(F)cc1,5.58%
8,CC(C)C[C@@H](CSc1ccc(Br)cc1)N1CCN(CCc2ccccc2)CCC1=O,-70.6%
9,Cc1ccc(NC(=O)c2cc(CC(C)C)nc3ccccc23)cc1,11%
10,CCn1c(SCC(=O)N(Cc2ccccc2)C2CCS(=O)(=O)C2)nc2ccccc2c1=O (stereo not drawn),-61%
11,Cc1ccc(NC(=O)C2CCN(S(=O)(=O)c3c(C)n[nH]c3C)CC2)nc1,-23%
12,CCC(=O)N(c1nnc(SCC(=O)NN2C(=O)NC3(CCC(C)CC3)C2=O)s1)C1CC1 (stereo not drawn),-5.47%
13,Cc1cc(OC(C)C)c2c(-c3ccccc3)cc(=O)oc2c1,16.2%
14,O=C1CN(c2nnnn2-c2ccccc2)CCN1,-6.89%
15,O=C(N/N=C(\c1ccccc1)c1cccnc1)c1cccc(F)c1,-61.5%
16,CCOc1ccc(CCNC(=O)CSCC(=O)Nc2cccc(C)c2)cc1OCC,-8.35%
17,Clc1ccc2oc(SCc3cccnc3)nc2c1,-16.2%
18,COc1ccc(CCNC(=O)NC2CCCCC2)cc1,0.125%
19,O=C(CSc1ccccc1)N1CCN(S(=O)(=O)c2ccccc2F)CC1,-23.9%
20,CCOc1ccc(Cc2nnc(N)s2)cc1OCC,-6.21%
21,COc1ccc2c(c1)C(NC(C)=O)C(=O)N2C (stereo not drawn),-5.38%
22,CS(=O)(=O)N1CCN(c2ccc(NC(=O)c3ccc(-c4ccc(Cl)cc4)o3)cc2)CC1,-10.6%
23,Cc1cc(=O)oc2cc(Oc3ccc(C(N)=O)cc3[N+](=O)[O-])ccc12,-20.7%
24,O=C(COc1ccc(Nc2ccccc2)cc1)Nc1ccncc1,-30.1%
25,Cc1ccc(S(=O)(=O)N2CCC(=O)N(C(COCc3cccc(Cl)c3)C(C)C)CC2)cc1 (stereo not drawn),-35.2%
26,CCOC(=O)/C=c1\s/c(=C(\C#N)C(=O)NC)n(-c2ccccc2)c1=O,10.6%
27,COc1ccc(CNC(=O)c2cccc(NC(=O)c3ccccc3)c2)cc1,-71.5%
